Inconclusive results are not listed. Some compounds were tested as several samples or in several runs, with calls that do not always agree. Unmarked numbers belong to inactive results. Activity calls are given as the source filed them. Unless noted, calls follow the shape of the dose curve; as a rule, active = well fitted curve in the direction sought with a large enough effect; inconclusive = small, poorly fitted or top-dose-only effect, or another doubt; inactive = no such curve, though single readings can be large; an effect the other way counts as inactive or inconclusive.
Tests used:
[1] = biological target: Cellular tumor antigen p53 (Homo sapiens) (UniProt P04637); experiment: Primary qHTS for small molecule compounds that upregulate eGFP-tagged delta133p53alpha (in N-terminal) cells. (AID 2060322); settings: NCI-H358 eGFP-delta133p53alpha fluorescence, 24 h; activation: active compounds read high; also: nearly all actives have a fitted effect of over 75% in size; also: potency is read from the fitted curve at half-maximal effect;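 as to activation: series mostly up to about 56 µM; 0% = DMSO vehicle and 100% = reference activator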
Procedure, shortened: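 NCI-H358 cells pre-induced 24 h with 10 ng/ml doxycycline to express N-terminal eGFP-delta133p53alpha, then dosed 24 h at 37C without doxycycline; fixed, Hoechst-stained, GFP intensity by laser scanning cytometry, normalized to DMSO (0%) and 57.5 uM 5-azacytidine (100%).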

[2] = biological target: Aldehyde dehydrogenase, mitochondrial (Homo sapiens) (UniProt P05091); experiment: qHTS for Inhibitors of the Aldehyde Dehydrogenase Family (ALDH2) Validation screens (AID 2061302; active = well fitted inhibition curve with a large enough effect; title and protocol of this record describe different tests;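 also: plate controls were DMSO vehicle for no effect and maximal DPI positive control response for full effect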)
[3] = biological target: Aldehyde dehydrogenase, mitochondrial (Homo sapiens) (UniProt P05091); experiment: qHTS for Inhibitors of the Aldehyde Dehydrogenase Family (ALDH2) Primary screen (AID 2061308);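 also: plate controls were vehicle for no effect and reference inhibitor for full effect; nearly all actives have a fitted effect of over 55% in size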
[4] = biological target: Retinaldehyde dehydrogenase 3 (Homo sapiens) (UniProt P47895); experiment: qHTS for Inhibitors of the Aldehyde Dehydrogenase Family (ALDH1A3) Primary screen (AID 2061315);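 also: plate controls were DMSO vehicle for no effect and reference inhibitor for full effect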
[5] = biological target: Aldehyde dehydrogenase, mitochondrial (Homo sapiens) (UniProt P05091); experiment: qHTS for Inhibitors of the Aldehyde Dehydrogenase Family (ALDH2) Confirmatory screens (AID 2061303; active = well fitted inhibition curve with a large enough effect; title and protocol of this record describe different tests; also: % is scaled to controls: 0 for no effect and ±100 for the full control effect; nearly all actives have a fitted effect of over 45% in size)
[6] = qHTS for Inhibitors of the Aldehyde Dehydrogenase Family (ALDH1A2, ALDH1A3, ALDH2, ALDH3A1) (AID 2061307); also: % is scaled to controls: 0 for no effect and ±100 for the full control effect; nearly all actives have a fitted effect of over 50% in size
[7] = biological target: Retinaldehyde dehydrogenase 3 (Homo sapiens) (UniProt P47895); experiment: qHTS for Inhibitors of the Aldehyde Dehydrogenase Family (ALDH1A3) Confirmatory screens (AID 2061311); also: % is scaled to controls: 0 for no effect and ±100 for the full control effect; nearly all actives have a fitted effect of over 60% in size
[8] = biological target: Retinal dehydrogenase 2 (Homo sapiens) (UniProt O94788); experiment: qHTS for Inhibitors of the Aldehyde Dehydrogenase Family (ALDH1A2) Confirmation screens (AID 2061314); also: % is scaled to controls: 0 for no effect and ±100 for the full control effect; nearly all actives have a fitted effect of over 65% in size
[9] = biological target: Aldehyde dehydrogenase 1A1 (Homo sapiens) (UniProt P00352); experiment: qHTS for Inhibitors of the Aldehyde Dehydrogenase Family (ALDH1A1) Confirmatory screens (AID 2061316); also: % is scaled to controls: 0 for no effect and ±100 for the full control effect; nearly all actives have a fitted effect of over 65% in size

Sequence of Cellular tumor antigen p53 (Homo sapiens) (P04637 whole entry, looked up): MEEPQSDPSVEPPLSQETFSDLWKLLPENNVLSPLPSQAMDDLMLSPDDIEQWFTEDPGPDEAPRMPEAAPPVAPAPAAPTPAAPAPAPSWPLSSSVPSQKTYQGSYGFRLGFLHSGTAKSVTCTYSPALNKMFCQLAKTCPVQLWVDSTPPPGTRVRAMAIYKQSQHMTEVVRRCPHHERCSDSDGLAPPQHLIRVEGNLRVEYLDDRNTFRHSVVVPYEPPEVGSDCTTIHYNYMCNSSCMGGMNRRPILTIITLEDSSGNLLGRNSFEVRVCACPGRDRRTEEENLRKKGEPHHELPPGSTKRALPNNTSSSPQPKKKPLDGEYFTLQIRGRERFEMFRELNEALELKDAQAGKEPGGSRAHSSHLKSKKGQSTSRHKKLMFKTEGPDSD

**Q.** With `CCC(=O)c1c(O)cc(O)cc1O` as the compound, how does the activation [1] read?
**A.** Its activation is -1.67%.

**Q.** With `CC(=O)CC/C=C(\C)CC/C=C(\C)CC/C=C(\C)CCC=C(C)C` as the compound, how does the activation [1] read?
**A.** Its activation is -15.3%.

**Q.** For `CCCCCN=C(N)NN=Cc1c[nH]c2ccc(OC)cc12`, which activation [1] is on record?
**A.** The activation was 31%.

**Q.** With `C/C=C1/[C@H](O[C@@H]2O[C@H](CO)[C@@H](O)[C@H](O)[C@H]2O)OC=C(C(=O)OC)[C@H]1CC(=O)O[C@@H]1O[C@H](CO)[C@@H](O)[C@H](O)[C@H]1O` as the compound, how does the activation [1] read?
**A.** The activation was -32.8%.

**Q.** With `CC(C)[C@@H]1CC[C@@H](C)CC1=O` as the compound, how does the activation [1] read?
**A.** Its activation is 16.4%.

**Q.** For `O=C1Cc2cc(CCN3CCN(c4nsc5ccccc45)CC3)c(Cl)cc2N1`, which Potency [1] is on record?
**A.** Its Potency is 27.6 µM (active).

**Q.** And the activation [1]?
**A.** Its activation is -69%.

**Q.** And the Potency [2]?
**A.** The Potency was “inactive”.

**Q.** And the Potency [3]?
**A.** The Potency was “inactive”.

**Q.** What about the Potency [4] of the same compound?
**A.** The Potency was “inactive”.

**Q.** For `COCC(=O)O[C@]1(CCN(C)CCCc2nc3ccccc3[nH]2)CCc2cc(F)ccc2[C@@H]1C(C)C`, which Potency [1] is on record?
**A.** Its Potency is 21.9 µM (active).

**Q.** What about the activation [1] of the same compound?
**A.** Its activation is 29.4%.

**Q.** And the Potency [2]?
**A.** The Potency was “inactive”.

**Q.** What about the Potency [5] of the same compound?
**A.** Its Potency is “inactive”.

**Q.** What about the Potency [6] of the same compound?
**A.** The Potency was “inactive”.

**Q.** And the Potency [7]?
**A.** The Potency was “inactive”.

**Q.** And the Potency [8]?
**A.** Its Potency is “inactive”.

**Q.** What about the Potency [9] of the same compound?
**A.** Its Potency is “inactive”.

**Q.** For `Cc1c(-c2cccc3c(CCCOc4cccc5ccccc45)c(C(=O)O)n(Cc4cccnc4)c23)c(COc2ccc(N3CCN([S+](=O)([O-])N(C)C)CC3)cc2)nn1C`, which activation [1] is on record?
**A.** Its activation is -39.2%.

**Q.** For `C/C(=C(/OCCOc1ccc(Cl)cc1)c1ccc(Cl)cc1Cl)n1ccnc1`, which activation [1] is on record?
**A.** Its activation is 7.53%.

**Q.** For `CN1C[C@H](C(=O)N[C@]2(C)O[C@@]3(O)[C@@H]4CCCN4C(=O)[C@H](Cc4ccccc4)N3C2=O)C[C@@H]2c3cccc4[nH]cc(c34)C[C@H]21`, which Potency [1] is on record?
**A.** Its Potency is 24.6 µM (active).

**Q.** And the activation [1]?
**A.** The activation was 7.67%.

**Q.** And the Potency [2]?
**A.** Its Potency is “inactive”.

**Q.** Which activation [1] does the source give for `CC1(C)S[C@@H]2[C@H](NC(=O)[C@H](N)c3ccccc3)C(=O)N2[C@H]1C(=O)O` here?
**A.** The activation was -15.3%.

**Q.** Which activation [1] does the source give for `C[N+]1(C)[C@@H]2CC(OC(=O)[C@H](CO)c3ccccc3)C[C@H]1[C@H]1O[C@@H]12` (stereo partly specified) here?
**A.** Its activation is 14%.

**Q.** For `NC(=O)c1nnn(Cc2cc(Cl)c(C(=O)c3ccc(Cl)cc3)c(Cl)c2)c1N`, which activation [1] is on record?
**A.** Its activation is -8.58%.

— PubChem BioAssay (NCATS)
